Drawing on PubChem BioAssay (Tox21), this text covers Potency for 40 compounds.

Several values for one entry are separate records, joined by “and”; a condition that tells them apart may be missing. Equal entries are not always repeated. Results filed as inconclusive are left out. Where a call stands in place of a potency, no number is given. Activity calls are given as the source filed them. Calls follow the shape of the dose curve; as a rule, active = well fitted inhibition curve with a large enough effect in the signal ratio in the repeat runs (not every such curve was filed as active); inconclusive = weak or mixed curves, or effect the other way; inactive = no such curve, though single readings can be large or run the other way; the % refers to the signal ratio.
Potency is read from the fitted curve at half-maximal effect.

The target of the test is Vitamin D3 receptor (Homo sapiens) (UniProt P11473). Nature of the test: qHTS assay to identify small molecule antagonists of the vitamin D receptor (VDR) signaling pathway (AID 743223). The settings on record: VDR-UAS-bla HEK293T, beta-lactamase FRET ratio, 16 h; series mostly up to 61 µM. From the text: U.S. Tox21 Program National Center for Advancing Translational Sciences [NCATS] NIH Chemical Genomics Center [NCGC] U.S. Environmental Protection Agency [EPA] National Institutes of Environmental Health Sciences [NIEHS] National Toxicology Program [NTP] U.S. Food and Drug Administration [FDA] Tox21 Assay Overview: The vitamin D receptor (VDR), a member of nuclear hormone receptor superfamily, plays a critical role in calcium homeostasis and bone metabolism. It is also involved in cell differentiation and growth, and thrombogenicity.
Chain of Vitamin D3 receptor (Homo sapiens) (P11473 whole entry, looked up): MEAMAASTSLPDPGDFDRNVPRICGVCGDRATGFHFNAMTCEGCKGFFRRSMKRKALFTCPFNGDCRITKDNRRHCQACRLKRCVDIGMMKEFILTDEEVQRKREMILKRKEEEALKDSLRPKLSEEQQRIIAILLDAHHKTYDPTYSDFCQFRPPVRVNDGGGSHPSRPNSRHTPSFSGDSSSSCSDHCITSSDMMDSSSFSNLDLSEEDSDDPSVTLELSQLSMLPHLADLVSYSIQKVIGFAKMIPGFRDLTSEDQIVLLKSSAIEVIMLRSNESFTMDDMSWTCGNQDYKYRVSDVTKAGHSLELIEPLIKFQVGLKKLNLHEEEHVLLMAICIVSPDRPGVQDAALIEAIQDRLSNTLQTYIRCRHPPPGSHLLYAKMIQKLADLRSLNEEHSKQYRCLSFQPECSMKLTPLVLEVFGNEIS
Tox21 Assay Protocol Summary: VDR-bla cells were dispensed at 2,000 cells/5 uL of assay medium per well into black wall/clear-bottom 1536-well plates using a Multidrop Combi (Thermo Fisher Scientific, Waltham, MA) dispenser. After the assay plates were incubated at a 37C and 5% CO2 for 4 h, 23 nL of compounds dissolved in DMSO, positive controls or DMSO only was transferred to the assay plate by a Pintool station (Kalypsys, San Diego, CA), followed by addition of 1 uL of 1alpha, 25-Dihydroxy Vitamin D3 (3 nM, final concentration in the wells) using a Bioraptr Flying Reagent Dispenser (FRD) workstation (Beckman Coulter, Indianapolis, IN). The plates were incubated at 37C and 5% CO2 for 16 h, and then 1 uL of LiveBLAzerTM B/G FRET substrate was added using a Bioraptr FRD. The plates were incubated at room temperature for 2 h and fluorescence intensity was measured by an Envision plate reader (PerkinElmer, Shelton, CT).
As for `CC(=O)CCC(=O)O`, the Potency result is “inactive”.
For `CN(C)CCOC(C)(c1ccccc1)c1ccccn1` (stereo not given), the Potency result is “inactive”.
`Nc1c(N=Nc2ccc(-c3ccc(N=Nc4cc(S(=O)(=O)O)c5ccccc5c4N)cc3)cc2)cc(S(=O)(=O)O)c2ccccc12`: the Potency result is “inactive”.
As for `Cc1cccc(C)c1`, the Potency entry was “inactive”.
Regarding `NC(CO)(CO)CO`, the Potency result is “inactive”.
With `CCCCNC(=O)NS(=O)(=O)c1ccc(C)cc1` the entry was “inactive”.
With `CC12CCC(CC1)C(C)(C)O2`, the Potency result was “inactive”.
In the case of `CN(C)C(=S)SC(=S)N(C)C` it was 27.5 µM (active); in that of `CN1CCc2cccc3c2[C@H]1Cc1ccc(O)c(O)c1-3`, “inactive”; in that of `CN1CCC[C@H]1c1cccnc1`, “inactive”.
Take `C1CCC(C(CC2CCCCN2)C2CCCCC2)CC1` (stereo not given): the Potency was 21.3 µM (active).
Take `CNNCc1ccc(C(=O)NC(C)C)cc1`: the Potency entry is “inactive”.
`CCCCCCCCCCCCCCCC[N+](C)(C)Cc1ccccc1`: the Potency was 63.6 µM (active) and 49.8 µM (active).
With `Cc1c(C(=O)O)c(O)cc2c1C(=O)c1c(O)c([C@@H]3O[C@H](CO)[C@@H](O)[C@H](O)[C@H]3O)c(O)c(O)c1C2=O` the entry was “inactive”.
As to `COc1ccc(C(Cl)=C(c2ccc(OC)cc2)c2ccc(OC)cc2)cc1`, the Potency entry was “inactive”.
Turning to `O=c1[nH]cc(F)c(=O)[nH]1`, the Potency result is “inactive”.
For `CCc1nc(N)nc(N)c1-c1ccc(Cl)cc1`, the Potency result is “inactive”.
Consider `CC(C)c1c(C(=O)Nc2ccccc2)c(-c2ccccc2)c(-c2ccc(F)cc2)n1CC[C@@H](O)C[C@@H](O)CC(=O)O`, for which the Potency entry is “inactive”.
On to `CCCCCCCCCCCC[N+](C)(C)Cc1ccccc1`, for which the Potency is 42.8 µM (active) and 53.2 µM (active).
As to `CCN(CC)C(=O)c1cccc(C)c1`, the Potency entry is “inactive”.
For `NS(=O)(=O)c1cc2c(cc1Cl)NCNS2(=O)=O`, the Potency entry is “inactive”.
Regarding `O=C(O)CC(O)C(=O)O` (stereo not given), the Potency entry was “inactive”.
Turning to `OC[C@H]1O[C@H](O[C@]2(CCl)O[C@H](CCl)[C@@H](O)[C@@H]2O)[C@H](O)[C@@H](O)[C@H]1Cl`, the Potency result is “inactive”.
`CCOc1ccc(NC(C)=O)cc1`: the Potency result is “inactive”.
With `O=C(O)c1ccccc1`, the Potency result was “inactive”.
As to `CCCCC1(COC(=O)CCC(=O)O)C(=O)N(c2ccccc2)N(c2ccccc2)C1=O`, the Potency result was “inactive”.
With `CS(=O)(=O)OCCCCOS(C)(=O)=O`, the Potency result is “inactive”.
In the case of `F[B-](F)(F)F` it was “inactive”; in that of `O=C(Nc1ncc([N+](=O)[O-])s1)c1cccs1`, “inactive”; in that of `CCCC[P+](CCCC)(CCCC)CCCC`, “inactive”.
Turning to `COc1cccc(O)c1O`, the Potency result was “inactive”.
As for `NS(=O)(=O)O`, the Potency entry is “inactive”.
Consider `CC(=O)CC(c1ccccc1)c1c(O)c2ccccc2oc1=O` (stereo not given), for which the Potency result was “inactive”.
Regarding `NC1CCCCC1`, the Potency result was “inactive”.
`CN(N=O)C(=O)N[C@@H]1[C@@H](O)[C@H](O)[C@@H](CO)O[C@@H]1O`: the Potency result was “inactive”.
`O=S1(=O)OC(c2ccc(O)cc2)(c2ccc(O)cc2)c2ccccc21`: the Potency result is “inactive”.
In the case of `CC(=O)C(=O)O`, the Potency result was “inactive”.
For `CCCCCCc1ccc(O)cc1O`, the Potency result is “inactive”.
In the case of `NC(=O)c1cccnc1` it was “inactive”.
For the compound `C/C=C/C=C/C(=O)O`, the Potency entry is “inactive”.
